The results in this text go back to PubChem BioAssay (Tox21).

Assay [1] can be described thus: qHTS assay to identify small molecule agonists of the hypoxia (HIF-1) signaling pathway - cell viability counter screen (AID 1224844; calls by dose curve; further: nearly all actives have a fitted effect of over 50% in size). In outline: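 HRE-bla ME-180 cells in medium with 0.5% dialyzed FBS were preincubated 5 hrs at 37C, exposed to compounds for 17 hrs, then viability was read as CellTiter-Glo luminescence after 30 min at room temperature, in the reporter wells.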

A short description of assay [2]: qHTS assay to identify small molecule agonists of H2AX (AID 1224845; active means well fitted activation curve with a large enough effect in the signal ratio in the repeat runs, not every such curve was filed as active; the % refers to the signal ratio). In outline: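 Wild-type CHO-K1 cells plated overnight, then exposed 3 hr at 37C to compounds at 15 concentrations (0.76% DMSO). Lysed, then HTRF anti-pH2AX(S139)-cryptate/anti-H2AX-d2 detection after 24 hr at room temperature; emissions 665 and 620 nm.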
Assay [3] can be described thus: qHTS assay to identify small molecule agonists of the hypoxia (HIF-1) signaling pathway (AID 1224846; active means well fitted activation curve with a large enough effect in the signal ratio in the repeat runs, not every such curve was filed as active; the % refers to the signal ratio). In outline:
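HRE-bla ME-180 cells (beta-lactamase reporter under hypoxia response element) were plated at 2,000 cells/well in medium with 0.5% dialyzed FBS, rested 5 hrs, then given compounds in DMSO for 17 hrs at 37C, 5% CO2. Reporter induction was read with CCF4-AM FRET substrate.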

The nature of assay [4]: qHTS assay to identify small molecule agonists of H2AX - cell viability counter screen (AID 1224847; calls by dose curve; further: nearly all actives have a fitted effect of over 30% in size; further: potency means the concentration at half of the fitted maximal effect). In short, it runs like this: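 After overnight plating of 1000 CHO-K1 cells per well, a 15-concentration compound series was applied for 3 hr at 37C. Luminescence from CellTiter-Glo, read following 30 min at room temperature, reflected cell viability.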
Assay [5] in a line: qHTS assay to identify small molecule antagonists of the estrogen related receptor (ERR) signaling pathway from Tox21 library (AID 1224848). Further: nearly all actives have a fitted effect of over 50% in size. Further: potency means the concentration at half of the fitted maximal effect. In short, it runs like this: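 Cells: ERR line, 2,000/well; 6 h preincubation 37 C/5% CO2. Cpd in DMSO via pin tool; 18 h, 37 C. ONE-Glo, 30 min RT, luminescence.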
Assay [6] is described as follows: qHTS assay to identify small molecule agonists of the estrogen related receptor (ERR) signaling pathway from Tox21 library (AID 1224849; calls by dose curve; further: nearly all actives have a fitted effect of over 15% in size). As to conditions: ERR reporter cell line, ONE-Glo luciferase, 18 h. In outline:
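ERR reporter cell line (NTP) seeded, rested 6 h at 37 C/5% CO2, then pinned with Tox21 compounds in DMSO. After 18 h at 37 C, ONE-Glo luciferase luminescence was read following 30 min at room temperature.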

A short description of assay [7]: qHTS RealTime-Glo MT Cell Viability Assay in HepG2 cells - 24 hour (AID 1224867). Further: nearly all actives have a fitted effect of over 50% in size. In outline:
(§1)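 Cells + NanoLuc/prosubstrate dispensed (600 cells/well) → 5 h at 37 C/5% CO2 → compounds in DMSO transferred → 40 h incubation at 37 C, luminescence read at 0, 8, 16, 24, 32, 40 h.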

Assay [8] in a line: qHTS RealTime-Glo MT Cell Viability Assay in HEK293 cells - 32 hour (AID 1224868). Further: nearly all actives have a fitted effect of over 50% in size. Further: potency means the concentration at half of the fitted maximal effect. In short, it runs like this:
(§2)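 Tox21 10K qHTS, HEK293, 600 cells/well, RealTime-Glo reagent co-dispensed with cells; 5 h preincubation, compound by pintool, 37 C, luminescence at 0–40 h.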

A short description of assay [9]: A CellTox Green Cytotoxicity Assay to monitor cytotoxicity in HEK293 cells - 0 hour (AID 1224869). Further: nearly all actives have a fitted effect of over 50% in size. In short, it runs like this: (§3)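 HEK293 cells premixed with CellTox Green dye were seeded at 600 cells/well and left 5 h at 37 C/5% CO2 before pin transfer of 23 nL compound in DMSO. Fluorescence from dye bound to dead-cell DNA was read during 40 h treatment.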
Assay [10] can be described thus: qHTS RealTime-Glo MT Cell Viability Assay in HepG2 cells - 40 hour (AID 1224870). Further: nearly all actives have a fitted effect of over 50% in size. In short, it runs like this:
(§4)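 HepG2 cells mixed with RealTime-Glo MT reagents (NanoLuc plus cell-permeant prosubstrate) were seeded at 600 cells/well, incubated 5 h at 37 C/5% CO2, then pinned with compounds in DMSO; nonlytic luminescence tracked viability during 40 h treatment.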

The nature of assay [11]: A CellTox Green Cytotoxicity Assay to monitor cytotoxicity in HEK293 cells - 40 hour (AID 1224871). Further: nearly all actives have a fitted effect of over 45% in size. Further: potency means the concentration at half of the fitted maximal effect. In outline: as §3
The nature of assay [12]: qHTS RealTime-Glo MT Cell Viability Assay in HEK293 cells - 16 hour (AID 1224872). Further: nearly all actives have a fitted effect of over 50% in size. Further: potency means the concentration at half of the fitted maximal effect. In outline: as §2
A short description of assay [13]: qHTS RealTime-Glo MT Cell Viability Assay in HEK293 cells - 40 hour (AID 1224874). Further: nearly all actives have a fitted effect of over 50% in size. As to conditions: RealTime-Glo luminescence; max response: stronger effect = lower value. In outline:
(§5)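 HEK293 cells mixed with RealTime-Glo reagents (NanoLuc plus cell-permeant prosubstrate) at 600 cells/well, preincubated 5 h at 37 C/5% CO2, then given 23 nL compound in DMSO. Nonlytic luminescence from viable cells was read at 0, 8, 16, 24, 32 and 40 h.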

Assay [14] in a line: A CellTox Green Cytotoxicity Assay to monitor cytotoxicity in HEK293 cells - 24 hour (AID 1224875). Further: nearly all actives have a fitted effect of over 45% in size. Further: potency means the concentration at half of the fitted maximal effect. In outline:
as §3

Assay [15] is described as follows: A CellTox Green Cytotoxicity Assay to monitor cytotoxicity in HepG2 cells - 16 hour (AID 1224876). Further: nearly all actives have a fitted effect of over 45% in size. Further: potency means the concentration at half of the fitted maximal effect. In short, it runs like this: (§6)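 HepG2 cells were seeded together with the CellTox Green dye at 600 cells/well, left 5 h at 37 C/5% CO2, then given compounds in DMSO. Fluorescence from dye bound to dead-cell DNA was read repeatedly over 40 h of treatment at 37 C.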

Assay [16] in a line: qHTS RealTime-Glo MT Cell Viability Assay in HepG2 cells - 32 hour (AID 1224877). Further: nearly all actives have a fitted effect of over 55% in size. In short, it runs like this:
as §1

A short description of assay [17]: A CellTox Green Cytotoxicity Assay to monitor cytotoxicity in HepG2 cells - 24 hour (AID 1224878). Further: nearly all actives have a fitted effect of over 45% in size. Further: potency means the concentration at half of the fitted maximal effect. In outline:
as §6

A short description of assay [18]: A CellTox Green Cytotoxicity Assay to monitor cytotoxicity in HepG2 cells - 40 hour (AID 1224879). Further: nearly all actives have a fitted effect of over 40% in size. Further: potency means the concentration at half of the fitted maximal effect. In outline: as §6
A short description of assay [19]: qHTS RealTime-Glo MT Cell Viability Assay in HEK293 cells - 0 hour (AID 1224880). In short, it runs like this:
as §5

The nature of assay [20]: qHTS RealTime-Glo MT Cell Viability Assay in HepG2 cells - 8 hour (AID 1224873). Further: nearly all actives have a fitted effect of over 55% in size. In outline:
as §4

Molecules are shown by their SMILES. “And” between values parts separate entries of the source, which are not always exact repeats. Equal entries are not always repeated. Inconclusive results are not listed. Some compounds were tested as several samples or in several runs, with calls that do not always agree. The source made the active and inactive calls. Unless noted, the call rests on the fitted dose curve; in most records, active means well fitted curve in the direction sought with a large enough effect in the repeat runs; inconclusive means weak or mixed curves; inactive means no such curve, though single readings can be large; an effect the other way counts as inactive or inconclusive.
On the % scale 0 is the no-effect control and ±100 the full control effect.

As for `CCOC(=O)C(C)OC(=O)c1cc(Oc2ccc(C(F)(F)F)cc2Cl)ccc1[N+](=O)[O-]` (configuration not stated), the Potency entry in assay [1], in assay [2], in [4], in [7], in assay [9] and in assay [10] was “inactive” in each case. The Potency entry in [11], in [14], in [15], in assay [16], in [17] and in assay [18] was “inactive” throughout. Further, the Potency result in assay [19] was “inactive”. For the same compound, the compound was called inactive in assay [3]. For the same compound, the Potency is 21.6 µM (active) in assay [5], 30.7 µM (active) in assay [8] and 30.7 µM (active) in assay [12]. In addition, the activity change, positive = activation in assay [6] (at 92.4 µM (top of the series)) was -45.1% (inactive) and -19.8% (inactive). Moreover, the max response in [13] is -24.2% (inactive).

Regarding `C1=Cc2cccc3cccc1c23`, the Potency entry in [1], in [2], in [5], in assay [7], in [8] and in assay [9] was “inactive” each time. In addition, the Potency result in assay [12], in assay [20], in assay [15], in [16], in assay [17] and in [18] was “inactive” each time. Further, the Potency entry in assay [19] is “inactive”. Besides, the call in assay [3] was inactive. The activity change, positive = activation in assay [6] (at 92.4 µM (top of the series)) is -16.5% (inactive) and -13.1% (inactive). Besides, the Potency in assay [11] is 49 µM (active). Besides, the max response in [13] was -3.56% (inactive) and 0.553% (inactive).

As for `CCN(CC)C(=O)/C(Cl)=C(\C)OP(=O)(OC)OC`, the Potency entry in assay [1], in assay [2], in assay [4], in assay [7], in assay [8] and in [11] was “inactive” in each case. For the same compound, the Potency result in assay [12], in assay [20], in assay [15], in assay [16], in assay [18] and in [19] was “inactive” throughout. Also, in assay [3], the compound was called inactive. The max response in [13] is -0.126% (inactive) and -1.25% (inactive).

Turning to `CCC(C)(C)c1ccc(O)cc1`, the Potency entry in assay [1], in assay [2], in [5], in assay [7], in assay [8] and in [9] was “inactive” in each case. The Potency result in assay [12], in assay [20], in [16] and in assay [19] was “inactive” throughout. The outcome in [3] was inactive. Further, the activity change, positive = activation in assay [6] (at 42.5 µM (top of the series)) is -6.2% (inactive); in [6] (at 92.4 µM (top of the series)), -16.7% (inactive) and -1.98% (inactive). Besides, the Potency in assay [11] was 49.5 µM (active) and 43.6 µM (active); in [14], 49.5 µM (active) and 49 µM (active); in assay [15] it was 44.1 µM (active) and 43.6 µM (active); in assay [17], 49.5 µM (active) and 43.6 µM (active) and 23.9 µM (active); in assay [18], 44.1 µM (active) and 38.9 µM (active) and 21.3 µM (active). The max response in [13] was -5.76% (inactive) and -0.143% (inactive).

Regarding `CCC(C)c1cc([N+](=O)[O-])cc([N+](=O)[O-])c1O` (configuration not stated), the Potency entry in assay [1], in assay [2], in [7], in assay [8], in [9] and in assay [11] was “inactive” in each case. Also, the Potency entry in assay [12], in assay [20], in assay [15], in [16], in assay [17] and in assay [18] was “inactive” each time. Besides, the Potency entry in assay [19] was “inactive”. For the same compound, in assay [3], the outcome was inactive. The Potency entry in assay [4] is “inactive and 28.4 µM (active)”; in assay [5], “inactive and 13.7 µM (active)”. Further, the activity change, positive = activation in [6] (at 92.4 µM (top of the series)) was -0.756% (inactive) and -61% (inactive). The max response in [13] is 5.87% (inactive).

Turning to `Cc1cccc(N)c1N`, the Potency result in [1], in [2], in assay [5], in [7], in [11] and in assay [12] was “inactive” in each case. For the same compound, the Potency entry in assay [20], in assay [14], in [15], in [16], in [17] and in assay [18] was “inactive” throughout. In addition, the Potency result in assay [19] was “inactive”. Moreover, the call in assay [3] was inactive. Further, in assay [6] (at 92.4 µM (top of the series)), the activity change, positive = activation is 5.31% (inactive) and 103% (active).
